Assay outcomes (PubChem)
CBX7 inh: CBX7 inhibition, primary AlphaScreen. AID 1224903. AlphaScreen His6-CBX7 / biotin-H3K27me3 peptide binding; hits give low values. 1.1% of 66,000 active. O95931. normalised signal (fraction of DMSO) (no concentration beside the values); in the data active means normalised signal below about 0.5
Target sequence (O95931 whole entry, looked up): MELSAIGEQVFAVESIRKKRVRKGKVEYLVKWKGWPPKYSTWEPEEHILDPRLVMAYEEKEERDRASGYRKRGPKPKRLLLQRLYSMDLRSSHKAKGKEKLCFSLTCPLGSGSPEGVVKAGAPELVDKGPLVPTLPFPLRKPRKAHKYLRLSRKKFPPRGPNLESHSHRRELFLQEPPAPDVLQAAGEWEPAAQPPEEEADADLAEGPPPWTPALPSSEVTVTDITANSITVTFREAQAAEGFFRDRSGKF
A number is an active result; n = inactive. The full list was thinned out, with hits kept by preference.

SMILES	CBX7 inh
CCc1ccccc1NC(=O)CC1Oc2ccc(C)cc2NC1=O (stereo not drawn)	n
COc1ccc(C(=O)Nc2nc(-c3ccccc3)cs2)cc1OC	n
Fc1ccc(Nc2c(-c3ccc(Cl)cc3)nc3ncccn23)cc1	n
CC(NC(=O)c1ccc(F)cc1)c1nc2ccccc2n1C (stereo not drawn)	n
CCOC(=O)c1cnc2c(OC)cccc2c1N1CCC(Cc2ccccc2)CC1	0.42
CCc1ccc2oc(-c3ccc(NC(=O)c4cc(OC)cc(OC)c4)cc3)nc2c1	n
Cc1ccc2c(c1)N(C(C)C(=O)NCc1ccccn1)C(=O)CO2 (stereo not drawn)	0.25
COc1ccc(CNCCC(c2ccccc2)c2ccc3c(c2)OCO3)cc1 (stereo not drawn)	n
Cc1ccc(NC(=O)Cn2c(SCc3ccc(F)cc3)nc3ccncc32)c(Cl)c1	n
CCOC(=O)c1cnc2ccc(OCC)cc2c1N1CCN(c2ccccc2F)CC1	0.167
CCOC(=O)c1cc(-c2ccc(OC)cc2)n(CCC(=O)Nc2ccccc2CC)c1C	n
CCN1CCN(C(=O)c2csc3c2CCCCC3)CC1	n
Cc1ccc(NC(=O)c2cc(C(C)C)on2)cc1C	n
CCOc1ccccc1CNC(=O)CCc1cn(C)c2ccccc12	n
CCCCN(CC)CCNC(=O)c1cc(-c2ccc(OCC)cc2)nc2ccccc12	n
CCCC(=O)NC(c1ccc(OC)c(OC)c1)c1cc(Cl)c2cccnc2c1O (stereo not drawn)	0.41
CC(C)(C)c1ccc2c(c1)N(CC(=O)NCc1ccc3c(c1)OCO3)C(=O)CO2	n
Nc1c2c(nc3sc4c(c13)CCCCC4)CCCCC2	n
Cc1ccc(Nc2nnc(Cc3ccccc3)c3ccccc23)cc1	n
Cc1ccc2c(c1)c(=O)c(C(=O)c1ccccc1)cn2Cc1ccccc1	n
COc1ccc(C2Sc3ccccc3NC3=C2C(=O)c2ccccc23)cc1OC (stereo not drawn)	0.4
C=CCNC(=O)c1c[nH]c2ccc(S(=O)(=O)N(C)c3ccc(Cl)cc3)cc2c1=O	n
CC1CCN(c2oc(COc3cccc(Cl)c3)nc2C#N)CC1	n
CCOc1ccc(NC(=O)N(CCN2CCOCC2)Cc2ccc3c(c2)CCCN3CC)cc1	n
Cc1cccc(Nc2nc(-c3sc(C)nc3C)cs2)c1	0.45
SMILES	CBX7 inh
Cn1cnc2cc(NCc3cccc(Br)c3)ccc21	n
Cc1ccc(S(=O)(=O)c2nc(-c3cccc([N+](=O)[O-])c3)oc2N(C)C)cc1	n
O=C(CSc1nnnn1-c1ccc(Cl)cc1)Nc1ccccc1Cl	n
CCn1c(C(=O)N2CCCc3ccccc32)cc2sc(Cl)cc21	n
O=C(O)c1ccc(Nc2nc(-c3c[nH]c4ccccc34)cs2)cc1	n
O=C(NCCc1ccccc1)c1cc2c(s1)CSC2	n
Cc1ccc(CCNC(=O)CN2C(=O)COc3ccc(C(C)(C)C)cc32)cc1	n
CN(Cc1ccccc1)S(=O)(=O)c1ccc(C(=O)Nc2nc(-c3ccccn3)cs2)cc1	n
CCOC(=O)c1cnc2ccc(OC)cc2c1Nc1ccc(N(C)C)cc1	0.258
CC(C)n1cnc2cc(NCc3ccncc3)ccc21	n
CCCC(=O)NC(c1ccccc1OC)c1cc(Cl)c2cccnc2c1O (stereo not drawn)	n
CC(=O)Nc1ccc(S(=O)(=O)Nc2cccc3cccnc23)cc1	0.0448
CC(C(=O)NC1CCCC1)C1Sc2ccccc2NC1=O (stereo not drawn)	n
COc1ccc(CN2CC(C(=O)NC3CCCC3)CC2=O)cc1 (stereo not drawn)	n
CN(CC(=O)Nc1ccccc1F)S(=O)(=O)c1cccc2cccnc12	n
CCCCn1cnc2cc(NCc3ccc(Br)cc3)ccc21	0.255
CCc1nnc(NC(=O)c2ccc(S(=O)(=O)N(CC(C)C)CC(C)C)cc2)o1	0.1
Cc1ccc(Cl)c(OCC(O)Cn2cnc3ccccc32)c1 (stereo not drawn)	n
COc1cccc(-c2nc(-c3ccccc3)c(-c3cccs3)[nH]2)c1	n
Fc1ccc(C(c2ccccc2)N2CCN(CCCc3c[nH]c4ccccc34)CC2)cc1 (stereo not drawn)	n
CCCn1cnc2cc(NCc3ccc(Br)cc3)ccc21	0.326
Cc1cc(N2CCCCC2)nc2ccc(NC(=O)CCC(=O)NC3CCCC3)cc12	n
CC(C)(C)c1ccc2c(c1)N(CC(=O)NCCN1CCN(Cc3ccccc3)CC1)C(=O)CO2	n
O=C(NCc1ccccn1)C1CCN(c2nnc(-n3cccc3)s2)CC1	n
COc1ccc(OCc2nc(C#N)c(N3CCCCCC3)o2)cc1	n
CCN1CCN(c2cc(=O)n(-c3ccc(OC)cc3)c(=O)[nH]2)CC1	n
Cc1c(NC(=O)c2ccc3c(=O)n4c(nc3c2)CCCCC4)cccc1[N+](=O)[O-]	n
Cc1ccc(S(=O)(=O)Nc2ccccc2CNc2ccccn2)cc1	n
CC(C)c1ccc(CN(C(=O)COc2ccc(Br)cc2)C2CCS(=O)(=O)C2)cc1 (stereo not drawn)	n
CCN(CC)c1nc(C)nc2sc(C(=O)Nc3ccc(OC)c(Cl)c3)c(C)c12	n
